# Screening results: PubChem BioAssay, Broad Institute
# Compounds with a hit are over-represented: about 2.2% of the library has one in this group of screens.
# LGR2 antag: blocks bursicon-induced cAMP signaling via Drosophila LGR2 | HEK293 LGR2, CRE-luciferase, bursicon-stimulated, 4 h | inhibition, % at 9.99 µM | hit rate 0.35% among 380,000 | AID 720647;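 active = drop in luminescence signal, shown as inhibition above about 50% in the replicate tests, limit read from the data, passing the limit was not always enough; inconclusive = probably only some replicates passing the limit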;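 note: agonist challenge used bursicon conditioned medium at about half maximal strength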
# EBV LMP1 NFkB: inhibitors of Epstein-Barr LMP1-induced NF-kappaB reporter. LMP1-induced NF-kappaB luciferase reporter cells, luminescence. inhibition, % at 12.5 µM. AID 504558. hit rate 0.69% among 350,000; in the data active = inhibition above about 41%; inconclusive = no clear call, values can overlap the other calls;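 note: 0% = neutral control wells and 100% = reference inhibitor control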
# PAX8 inh HTS: PAX8 transcriptional activity inhibition; RMG-I TPO-luciferase reporter, SteadyGlo, 24 h; inhibition, % at 12.6 µM; hit rate 1.2% among 360,000;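 active = mean replicate inhibition at least 60% with every replicate also reaching 60%; inconclusive = only one of the two criteria is met; inactive = mean below 60% and not all replicates reaching 60%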;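 note: luciferase light reporting Pax8 driven TPO promoter activity; plate controls were median of neutral control wells for no effect and mitoxantrone controls for full effect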
# TRPM1 prom inh: inhibitors of MITF-driven TRPM1 promoter in melanoma cells; SK-MEL-5 TRPM1 promoter luciferase, 24 h; inhibition, % at 12.5 µM; hit rate 0.83% among 330,000;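 active = mean inhibition across replicates of 60% or more, whatever share of single replicates reaches that level; inconclusive = some that reach 60%, reason not given; inactive = mean inhibition across replicates below 60%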
# Shn3 3UTR inh: Schnurri-3 reporter inhibition in Clone20 osteoblasts; inhibition, % at 12.5 µM; Clone20 osteoblast Shn3 3'UTR firefly luciferase, 24 h; AID 588674; hit rate 0.52% among 360,000;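 active = mean inhibition of at least 75% with every replicate also reaching 75%; inconclusive = mean inhibition at least 75% but some replicate below; inactive = mean inhibition below 75%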;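 note: 0% = median of neutral control wells and 100% = pilot-screen positive control compound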
# EWS-Fli inh: inhibitors of EWS/Fli oncoprotein transcriptional activity; A673 NR0B1-luciferase reporter, viability-normalised; inhibition, % at 12.6 µM; hit rate 0.67% among 350,000; AID 651661;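 active = mean inhibition of at least 50% after viability correction, with every replicate also passing that limit; inconclusive = mean reaches 50% but only one of two replicates passes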;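 note: firefly luciferase signal divided by Alamar Blue viability fluorescence both relative to DMSO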
# The depositor's hits bear a star; ? = inconclusive; . = not tested or not shown.
SMILES,LGR2 antag,EBV LMP1 NFkB,PAX8 inh HTS,TRPM1 prom inh,Shn3 3UTR inh,EWS-Fli inh
COc1ccc(-c2cc(=O)c3cc(F)ccc3[nH]2)cc1,-18,-1,-10,-44,-10,-48
COc1ccccc1CNC(=O)C[C@@H]1C[C@@H]2c3cc(NS(C)(=O)=O)ccc3O[C@@H]2[C@@H](CO)O1,-7,.,5,.,.,0
COc1ccc(-n2nc(C(=O)NCC(=O)Nc3cc(OC)c(OC)c(OC)c3)c3ccccc3c2=O)cc1Cl,-2,37,81*,16,67,8
CCC(=O)N1[C@H](C(=O)NC2CCC2)[C@@H](CO)[C@@H]2Cn3c(ccc(C4=CCCCC4)c3=O)[C@@H]21,25,.,.,.,.,4
C[C@@H]1CN([C@H](C)CO)C(=O)c2cc(NC(=O)Nc3ccc(C(F)(F)F)cc3)ccc2O[C@@H](C)CCCCO[C@H]1CN(C)S(=O)(=O)c1ccc(F)cc1,-3,.,78*,.,.,-6
COc1ccc2nc(C)cc(N/N=C/c3ccc(F)cc3)c2c1,69*,-7,33,86*,54,71*
COc1ccc(NC(=O)N(C)C[C@@H]2OCCCC[C@H](C)Oc3ccc(NC(=O)NC4CCCCC4)cc3C(=O)N([C@H](C)CO)C[C@@H]2C)cc1,57*,.,-23,.,.,-2
CC(=O)N1Cc2cc(C(=O)NCC(F)(F)F)nc(-c3cccc(-c4cccnc4)c3)c2[C@H]1CCO,2,.,21,.,.,3
c1ccc(-c2nc(-c3ccccn3)no2)cc1,87*,41*,.,53,16,.
CC(C)(C)c1cc(CN2CCN(CCO)CC2)cc(C(C)(C)C)c1O,-12,-9,.,4,-4,.
CCOc1ccccc1NC(=O)C(C)SCc1ccccc1 (configuration not stated),5,-6,36,4,28,18
CCc1c(C)nc2ncnn2c1NCCc1ccc(Cl)cc1,1,17,28,22,88*,23
CCC(=O)Nc1ccc(/C=C(\C(C)=O)C(=O)c2ccccc2)cc1,52*,8,-6,16,-48,3
COC(=O)C1=C(C(=O)c2ccccc2)C(c2ccccc2)n2nnnc2N1 (configuration not stated),-9,63*,-5,-20,8,.
C[C@H]1CN([C@@H](C)CO)C(=O)c2ccccc2-c2ccccc2CO[C@H]1CN(C)S(=O)(=O)c1ccc(C(F)(F)F)cc1,19,.,102*,.,.,10
COC(=O)c1ccc2c(c1)C(=O)/C(=C/c1ccc(O)cc1)O2,-36,-3,-88,-34,-50,.
COC(=O)c1cc(=O)n(Cc2ccc(F)cc2)c(=Nc2ccccc2)s1,24,-3,4,20,-1,21
O=C(C[C@@H]1CC[C@@H](NC(=O)Nc2ccccc2)[C@@H](CO)O1)NCc1cccc(F)c1,-24,.,-7,.,.,1
Cc1noc(C)c1S(=O)(=O)Nc1ccc2c(c1)C(=O)N([C@@H](C)CO)C[C@@H](C)[C@H](CN(C)C(=O)NC(C)C)OCCCC[C@H](C)O2,-3,.,-40,.,.,-11
COc1ccc(-c2nn(-c3ccccc3)cc2C(=O)N/N=C/c2ccc([N+](=O)[O-])o2)cc1,-6,-68,4,90*,27,0
CCC(=O)c1cc2c(C)cc(=O)oc2c(C)c1OC(=O)C(C)C,4,-3,72*,-12,8,1
COc1ccc(Nc2ccnc3ccccc23)cc1,.,15,.,-3,4,.
S=C(Nc1ccc(OCc2ccccc2)cc1)Nc1cccc(Cl)c1Cl,-26,74*,-13,-16,-15,.
COc1cccc(C(=O)Nc2ccc3c(c2)C(=O)N(C)C[C@@H](OC)[C@H](C)CN(CCc2ccccc2)[C@@H](C)CO3)c1,16,.,25,.,.,15
C[C@@H]1CCCCO[C@@H](CN(C)C(=O)Cc2ccccc2)[C@H](C)CN([C@@H](C)CO)C(=O)c2cc(NC(=O)Nc3ccc(C(F)(F)F)cc3)ccc2O1,10,.,71*,.,.,4
SMILES,LGR2 antag,EBV LMP1 NFkB,PAX8 inh HTS,TRPM1 prom inh,Shn3 3UTR inh,EWS-Fli inh
O=C(COC(=O)[C@H](Cc1c[nH]c2ccccc12)NC(=O)c1cccs1)NCc1ccccc1,15,-12,66*,6,-12,8
CCOC(=O)Cc1csc(/N=C/c2c(O)n(-c3ccc(C)c(C)c3)c(=O)c3ccccc23)n1,6,1,4,66*,71,.
CCCNC(=O)Nc1ccc2c(c1)OC[C@H](C)N(CCC)C[C@@H](C)[C@@H](OC)CN(C)C2=O,1,.,1,.,.,-1
CCCCCCC(=O)N(O)C1CC(=O)N(Cc2ccccc2)C1=O (configuration not stated),.,52*,.,5,-23,.
C[C@H](CO)N1C[C@H](C)[C@H](CN(C)S(C)(=O)=O)OCCCC[C@H](C)Oc2ccc(NC(=O)CCC(F)(F)F)cc2C1=O,4,.,3,.,.,-5
COc1ccccc1S(=O)(=O)N1CC[C@@H]2[C@@H](CO)Nc3ccc(-c4ccccc4)cc3[C@@H]21,1,.,70*,.,.,7
Cc1csc(N(C(=O)c2ccccc2F)c2ccccc2)n1,6,-3,-2,-1,18,0
O=C(C[C@@H]1CC[C@@H](NS(=O)(=O)c2ccc(F)cc2)[C@H](CO)O1)NCCN1CCCCC1,-34,.,-1,.,.,-3
COc1ccc(NS(=O)(=O)c2ccc(N3CCCC3)c(NC(=S)Nc3ccc(SC(F)F)cc3)c2)cc1,-6,9,101*,-5,40,3
CCCC(=O)Nc1ccc2c(c1)C(=O)N(C)C[C@@H](OC)[C@@H](C)CN(Cc1ccncc1)[C@@H](C)CO2,-23,.,.,.,.,1
COc1cccc(C(=O)N2CCN(c3nc4cc(C)cc(C)c4cc3C#N)CC2)c1,6,57*,-10,.,3,1
O=C(C[n+]1cc(-c2ccc(Br)cc2)n2c1CCCCC2)c1ccccc1,14,-8,75*,32,19,15
O=C(NCC[C@H]1CC[C@@H](NS(=O)(=O)c2ccccc2)[C@@H](CO)O1)c1ccc2c(c1)OCO2,-7,.,0,.,.,3
C[C@@H]1CN([C@@H](C)CO)S(=O)(=O)c2ccc(C3=CCCC3)cc2O[C@H]1CN(C)S(C)(=O)=O,2,.,.,.,.,-24
CCCN(C)C[C@H]1Oc2cc(-c3cncnc3)ccc2S(=O)(=O)N([C@H](C)CO)C[C@H]1C,11,.,.,.,.,-11
COC(=O)c1ccc(NCc2c(O)ccc(O)c2Br)cc1Cl,-38,-48,6,6,81,72*
COc1ccc(OC)c(-n2c(-c3ccccc3)n[nH]c2=S)c1,.,-1,.,24,4,.
